The results in this text go back to PubChem BioAssay.

Assay [1] concerns Wnt5a (protein binding on small-molecule microarray). The experiment in a line: small molecules binding Wnt5a protein – biophysical, small-molecule microarray, 635/667 nm fluorescence, primary screen (AID 1142).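 Note: fluorescence read at 667 nm with signal to noise per printed feature.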 The conditions noted are these: 635 nm fluorescence, higher = more signal.
A short description of assay [2]: ATP-based viability of Huh7 replicon cells – cell-based, CellTiter-Glo luminescence, basal, 48 h, cytotoxicity control for HCV replication inhibitor project, primary screen (AID 1143).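 Note: Huh7 hepatoma cells carrying a hepatitis C replication reporter with no stimulus; test concentration not given here.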 Conditions: higher = more signal, called active from +8 up or from −8 down.
Assay [3] can be described thus: Pseudomonas biofilm growth suppression – PAO1 strain, BacTiter-Glo luminescence, LB-PBS, primary screen (AID 1144). Conditions: P. aeruginosa PAO1 biofilm, 12 h, higher = more signal.
The nature of assay [4]: basal CRE-LacZ reporter activity in PC12 – cell-based, unstimulated, primary screen (AID 1145). The conditions noted are these: no forskolin, luminescence, 4.5 h, higher = more signal, called active from +8 up or from −8 down.
A short description of assay [5]: forskolin-driven CRE-LacZ activity in PC12 – cell-based, CRE-LacZ reporter, forskolin-stimulated, primary screen (AID 1146).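 Note: PC12 cells with 6xCRE LacZ reporter stimulated by forskolin 10 µM; beta-galactosidase reporter signal reflecting CREB driven transcription.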 Conditions: luminescence, 4.5 h, higher = more signal, called active from +8 up or from −8 down.
The target of assay [6] is Streptavidin (Streptomyces avidinii) (UniProt P22629). The experiment in a line: compounds binding control protein streptavidin – biophysical, small-molecule microarray, 635/667 nm fluorescence, artefact control for SMM compound annotation, primary screen (AID 1147).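 Note: signal reflects streptavidin binding to arrayed compounds as a control protein.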 Conditions: higher = more signal.
Assay [7] can be described thus: probe aInhba binding on compound microarray – biochemical, small-molecule microarray, 635/667 nm fluorescence, primary screen (AID 1148).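 Note: score merges 667nm spot fluorescence with signal-to-noise for antibody binding to printed compounds.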 The conditions noted are these: higher = more signal.
Assay [8] addresses Torsin-1A (Homo sapiens) (UniProt O14656). The experiment in a line: TOR1A wild-type binding on microarray – cell lysate, small-molecule microarray, lysate, 635/667 nm, primary screen (AID 1149). Conditions: COS7 hTOR1A-WT lysate, 635 nm fluorescence, higher = more signal.
Assay [9] shares this target. The assay is described as follows: torsin A mutant lysate binding on microarrays – cell lysate, small-molecule microarray, COS7 lysate, 635/667 nm fluorescence, primary screen (AID 1150).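 Note: score pools 667 nm emission and signal to noise measuring lysate protein binding.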 The conditions noted are these: COS7 hTOR1A mutant lysate, 635 nm fluorescence, higher = more signal.
In assay [10] the test system is Sonic hedgehog protein (Shh). The experiment in a line: Sonic hedgehog microarray binding compounds – biochemical, small-molecule microarray, 635/667 nm fluorescence, primary screen (AID 1151).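 Note: Shh protein binding to compounds spotted on small-molecule microarray slides; score combines spot fluorescence intensity with signal-to-noise across triplicate slides.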 The conditions noted are these: 635 nm fluorescence, higher = more signal.

Active and inactive are the calls of the source. Unless noted, the rule behind the calls is not given here.

Torsin-1A (Homo sapiens), sequence (O14656 whole entry, looked up): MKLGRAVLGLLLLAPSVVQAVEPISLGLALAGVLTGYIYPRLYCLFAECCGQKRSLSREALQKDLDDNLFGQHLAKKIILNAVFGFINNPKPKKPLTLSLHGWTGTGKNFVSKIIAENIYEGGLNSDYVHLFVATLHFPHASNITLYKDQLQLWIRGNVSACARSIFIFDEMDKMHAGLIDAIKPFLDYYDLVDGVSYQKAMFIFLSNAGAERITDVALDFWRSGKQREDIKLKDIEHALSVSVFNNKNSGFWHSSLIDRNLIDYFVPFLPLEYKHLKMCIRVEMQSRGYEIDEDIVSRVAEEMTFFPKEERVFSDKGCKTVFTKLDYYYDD
Streptavidin (Streptomyces avidinii), sequence (P22629 whole entry, looked up): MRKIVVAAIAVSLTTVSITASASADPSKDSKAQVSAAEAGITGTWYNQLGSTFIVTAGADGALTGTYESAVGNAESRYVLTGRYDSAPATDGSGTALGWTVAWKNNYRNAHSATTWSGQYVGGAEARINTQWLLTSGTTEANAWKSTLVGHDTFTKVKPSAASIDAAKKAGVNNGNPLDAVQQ

Consider `CC(C)=CCCC(C)=CC(O)C1C=CC2C(=O)N(c3ccccc3)C(=O)C2N1Nc1ccc(C(C)C)cc1` (stereo not given), for which the composite z-score in assay [1] was 0.15; in assay [6] it was 1.33; in [7] it was -0.0087; in assay [8] it was -0.728; in assay [9], -0.151; in [10], -0.309. Moreover, the z-score in assay [2] is -0.11 (inactive); in [3], -0.603 (inactive); in assay [4], 0.44 (inactive); in [5], 0.204 (inactive).

Consider `O=C1O[C@H](c2ccccc2)[C@H](c2ccccc2)N2[C@H]1[C@@H](C(=O)NC[C@H](O)c1ccccc1)[C@]1(C(=O)Nc3ccccc31)[C@H]2c1ccc(O)cc1`, for which the composite z-score was 0.378 in [1]; 0.287 in assay [6]; -0.128 in [7]; 0.643 in assay [8]; 0.506 in [9]; 1.5 in assay [10]. Besides, the z-score in [2] is -1.1 (inactive); in [3], -1.25 (inactive); in assay [4] it was -1.29 (inactive); in [5] it was -0.423 (inactive).

As to `COCCOC(=O)N1C(=O)[C@@]2(c3ccccc31)[C@H](C(N)=O)[C@H]1C(=O)O[C@H](c3ccccc3)[C@H](c3ccccc3)N1[C@@H]2c1ccc(O)cc1`, the composite z-score is 0.169 in assay [1]; -0.432 in assay [6]; -0.204 in [7]; 0.603 in [8]; 0.779 in [9]; 0.105 in assay [10]. The z-score in assay [2] is -2.51 (inactive); in assay [3], -0.166 (inactive); in [4], -0.375 (inactive); in assay [5], 0.06 (inactive).

In the case of `O=C1OCCC=C[C@H]2OC34C=CCN(c5ccc(Cl)cc5)C(=O)[C@H]3N(CCCO)C(=O)[C@@H]4C12` (stereo not given in full), the composite z-score in assay [1] is -0.047; in [6], -0.414; in assay [7] it was -0.227; in [8], -0.531; in assay [9] it was -1.56; in [10], 0.0088. Also, the z-score was -2.24 (inactive) in assay [2], -0.925 (inactive) in assay [3], -0.35 (inactive) in assay [4] and -0.336 (inactive) in assay [5].

For `CC#CC(=O)Oc1ccc(Br)cc1C=CC(=O)OCC`, the composite z-score was -0.0465 in assay [1]; 0.119 in [6]; 0.248 in assay [7]; -0.0177 in assay [8]; -0.329 in assay [9]; 0.247 in assay [10]. Moreover, the z-score in [2] was -2.98 (inactive); in assay [3], 0.0278 (inactive); in [4] it was 1.81 (inactive); in [5] it was 32.2 (active).

Take `O=C1N(CCS(=O)(=O)c2ccccc2)c2ccccc2[C@@H]2OC(c3ccc(OCCCO)cc3)=N[C@]12Cc1ccccc1`: the composite z-score is -0.0372 in assay [1]; 0.14 in assay [6]; 0.0091 in assay [7]; 0.422 in assay [8]; 0.208 in assay [9]; 1.95 in [10]. The z-score in [2] is -3.61 (inactive); in assay [3], -0.157 (inactive); in assay [4], 1.26 (inactive); in assay [5] it was -1.77 (inactive).

In the case of `C=CCOC(=O)[C@H]1[C@@H]2C(=O)O[C@@H](c3ccccc3)[C@@H](c3ccccc3)N2[C@@H](c2ccc(OCCOC(=O)[C@H]3C[C@H]4C(=O)N[C@@H](CCCCN(C)C)C(=O)N4[C@H]3c3cccc(OCCO)c3)cc2)[C@]12C(=O)Nc1ccc(I)cc12`, the composite z-score in [1] was determined as 0.559; in [6], 0.457; in [7], 0.12; in [8], 0.166; in [9], 0.629; in assay [10], 2.27. Also, the z-score in assay [2] is -0.366 (inactive); in assay [3], 0.772 (inactive); in assay [4], -0.671 (inactive); in assay [5] it was 0.892 (inactive).

`CC(C)NC(=O)[C@@H]1c2ccccc2C(=O)N(C(C)C)[C@H]1c1ccc(CO)cc1`: the composite z-score in assay [1] was -0.152; in assay [6], -0.977; in assay [7], -0.193; in [8], 0.0645; in assay [9], 2.08; in assay [10], -0.659. In addition, the z-score in [2] is 0.245 (inactive); in assay [3] it was 1.28 (inactive); in assay [4] it was 0.441 (inactive); in assay [5], 0.0729 (inactive).

In the case of `CCCCC(O)C1C=CC2C(=O)N(C)C(=O)C2N1N1CCCCC1` (stereo not given), the composite z-score came out at 0.0755 in assay [1]; 0.0223 in assay [6]; 0.196 in [7]; 0.0748 in assay [8]; 0.845 in assay [9]; 0.0629 in assay [10]. Besides, the z-score in assay [2] was 1.09 (inactive); in assay [3], 0.382 (inactive); in assay [4], 0.0535 (inactive); in assay [5], 0.47 (inactive).

Consider `COc1cc2c(cc1O)C(c1cccs1)N(Cc1cccc(OC(F)(F)F)c1)CC2` (stereo not given), for which the composite z-score in [1] was -0.189; in [6] it was 0.403; in assay [7] it was -0.0762; in [8] it was 0.288; in assay [9], 0.0814; in [10] it was 0.251. The z-score in [2] is -4.65 (inactive); in assay [3], 0.284 (inactive); in [4], -0.644 (inactive); in [5], -0.73 (inactive).

For the compound `CC(C)(C)OC(=O)CC[C@@]1(C(=O)N2CCCCC2)N=C(c2ccc(OCCCO)cc2)O[C@@H]1c1ccccc1`, the composite z-score in assay [1] was 0.94; in assay [6], 1.82; in assay [7] it was 0.283; in assay [8], 0.766; in assay [9] it was 0.912; in assay [10], -0.45. For the same compound, the z-score was -2.99 (inactive) in [2], -0.34 (inactive) in assay [3], 1.66 (inactive) in assay [4] and 0.127 (inactive) in assay [5].

For `COCCCNC(=O)[C@@]1(Cc2ccccc2)N=C(c2ccc(OCCCO)cc2)O[C@H]1c1ccccc1CN=[N+]=[N-]`, the composite z-score in [1] is 0.419; in [6], 0.716; in assay [7] it was 0.389; in assay [8], 0.544; in assay [9], 0.37; in [10], -0.0164. The z-score in assay [2] is -3.17 (inactive); in assay [3] it was 1.55 (inactive); in assay [4], 0.447 (inactive); in assay [5], -0.929 (inactive).

With `C=C(CCCC)/C(=C/C[C@@H](OC(C)=O)c1cccc(OCCO)c1)c1cnc2ccccc2c1`, the composite z-score is 0.16 in assay [1]; 0.0063 in assay [6]; -0.154 in assay [7]; 1.17 in assay [8]; 0.762 in assay [9]; 2.05 in assay [10]. Besides, the z-score is -0.82 (inactive) in [2], -1.07 (inactive) in assay [3], 1.7 (inactive) in [4] and -0.307 (inactive) in assay [5].

`O=C1NC(=O)C2C1C=CC(C(O)C1CC=CCC1)N2Nc1ccccn1` (stereo not given): the composite z-score was 0.524 in assay [1]; 0.0992 in assay [6]; -0.0645 in assay [7]; 0.153 in [8]; -0.0899 in assay [9]; 0.682 in assay [10]. Besides, the z-score was 0.607 (inactive) in assay [2], -0.893 (inactive) in [3], -0.329 (inactive) in assay [4] and 0.383 (inactive) in assay [5].

Take `CN(C)CCCCCCNC(=O)[C@@H]1C[C@@H]2C(=O)N[C@@H](CCCC[N+](C)(C)C)C(=O)N2[C@@H]1c1ccc(O)cc1`: the composite z-score in assay [1] is 0.133; in assay [6], -0.253; in [7], -0.589; in assay [8], 0.659; in [9], 0.771; in [10], 1.66. Besides, the z-score in [2] is -0.217 (inactive); in assay [3], 0.0162 (inactive); in assay [4], 0.155 (inactive); in [5] it was -0.0457 (inactive).
